# Experimental data from PubChem BioAssay (NCI).
# Compounds without any hit were thinned out: in the full panel of roughly 83,000, 20% have a hit.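 Cells were grown in 96-well plates and exposed to the test compound at a single concentration for 48 hours; results are reported as percent growth, with values below 10 considered active.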 Calls of active or inactive are those of the source.
# System: HL-60(TB) leukemia
# Test: NCI-60 one-dose screen, 48 h (100 = growth as untreated, 0 = no growth, -100 = all killed)
# Settings: 10 µM unless noted
row,Compound,growth
1,CC(C)C1=C[C@@]23CC[C@H]4[C@](C)(COCCC#N)CCC[C@]4(C)[C@H]2C[C@@H]1[C@@H]1[C@H]3[C@@H](OCCC#N)CC[C@@H]1OCCC#N,-42.7% (active)
2,Clc1ccc(C2=NN=C3C(Cc4ccccc4)=Nc4ccccc4N3C2)cc1,25.2% (inactive)
3,COc1ccc(C2=NN(/C=C3\SC(=O)NC3=Nc3ccc(F)cc3)C(c3ccc(F)cc3)C2)cc1 (configuration not stated),98.1% (inactive)
4,c1ccc(C(CC2=NCCCN2)c2ccccc2)cc1,71% (inactive)
5,Cc1cccc(N2C(=O)/C(=C/C(Cl)=C/c3ccc([N+](=O)[O-])cc3)SC2=S)c1C,-13.3% (active)
6,NS(=O)(=O)Oc1cccc(-c2nc3sccn3c2-c2ccccc2)c1,0.181% (active)
7,CCCN(CCSSCCNc1nc(N(C)O)nc(N(C)O)n1)c1nc(N(C)O)nc(N(C)O)n1,88% (inactive)
8,C=CCn1c(=O)c2cnc(Nc3ccc(N4CCN(C)CC4)cc3)nc2n1-c1cccc(C(C)(C)O)n1,-22.4% (active)
9,CC(C)C(C(=O)NCCN1CCOCC1)N1C(=O)/C(=C/c2ccc(Br)cc2)SC1=S (configuration not stated),101% (inactive)
10,CC1OC2CC(=O)OC2C2=C1C(=O)c1c(O)c3c(c(O)c1C2=O)C1CC(O)C3(O)C(C)O1 (configuration not stated),-26.7% (active)
11,O=C(c1ccccc1)C(Br)C(Br)c1cccc([N+](=O)[O-])c1 (configuration not stated),-2.38% (active)
12,Brc1c[n+](Cc2ccc3ccccc3c2)cn1Cc1ccc2ccccc2c1,-47.5% (active)
13,Cc1ccc(C2=NN(c3ccc(S(C)(=O)=O)cc3)C(=O)CC2)cc1,-12% (active)
14,C=C1c2nc3ccccc3n2C=C(c2ccc(Cl)cc2)N1Cc1ccc(OC)cc1,53% (inactive)
15,COc1ccc2nc3cc(Cl)ccc3c(N3CCN(c4nccc(Nc5ccc(Cl)cc5)n4)CC3)c2c1,48% (inactive)
16,O=C1/C(=C/c2ccc(Cl)cc2)CN(Cc2cn(CCNc3ccnc4cc(Cl)ccc34)nn2)C/C1=C\c1ccc(Cl)cc1,-51.5% (active)
17,c1ccc(C2CCCCC2)c(OCCCCCN2CCNCC2)c1,28.2% (inactive)
18,Oc1c(CN2CCC(N3CCOCC3)CC2)cc(Cc2cc(CN3CCC(N4CCOCC4)CC3)c(O)c3ncccc23)c2cccnc12,-5.88% (active)
19,C=CCNc1nc(O)c(/C=C2\C=Nc3ncccc32)s1,-14.5% (active)
20,CN(C)c1ccc(/C=C/c2cc[n+](C)c(/C=C/c3ccc(N(C)C)cc3)c2)cc1,-56.3% (active)
21,CCOC(=O)c1c(C(F)(F)F)n([O-])c2ccc(Cl)cc2[n+]1=O,-65.2% (active)
22,COc1ccc(OC)c(/C=C2\CCc3ccccc3C2=O)c1,16.9% (inactive)
23,C=C[C@@]1(C)CC(=O)[C@@H](C(C)(C)c2cn(C)c3ccc(Br)cc23)C[C@@H]1O[Si](C)(C)C(C)(C)C,106% (inactive)
24,COc1ccc2nc3cc(Cl)ccc3c(NCCNCC(O)CO)c2c1 (configuration not stated),15.6% (inactive)
25,CCN1C(=O)/C(=c2\sc3n(c2=O)C2C(NN=3)N(CC)C(=O)N2CC)c2ccccc21 (configuration not stated),-29.3% (active)
26,c1cc2ccc3cc2cc1CNCCN1CCNCc2ccc4ccc(cc4c2)CNCCN(CCNC3)CCNCc2ccc3ccc(cc3c2)CNCC1,-38.7% (active)
27,O=C(CCCCCCN1CC(=O)N2[C@H](c3ccc(Cl)cc3)c3[nH]c4ccccc4c3C[C@@H]2C1=O)NO,1.54% (active)
